Bioassay records: PubChem BioAssay, National Center for Advancing Translational Sciences (NCATS)
BAZ2B block = BAZ2B (human) inhibition; Potency, µM (highest dose often 114 µM), for the others: at the top dose activity change, negative = inhibition, usual class: inhibitors; AID 504333; Q9UIF8; AlphaScreen BAZ2B-H3K14Ac peptide displacement; 4.4% of 360,000 active; note: % is set by controls: 0 for no effect and ±100 for the full control effect; nearly all actives have a fitted effect of over 60% in size
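AlphaScreen luminescence quantifies BAZ2B engagement of H3K14Ac peptide; the protein and biotinylated peptide are both at 50 nM final, buffer PBS pH 7.4 with 0.01% Tween-20, all steps at room temperature.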
HP1b binding inh = inhibitors of HP1-beta chromodomain binding to methylated histone tails; AlphaScreen HP1-beta / biotin-H3K9me3 peptide binding; 0.56% of 390,000 active; P83916; AID 540317; Potency, µM (series often up to 114 µM), without a hit: at the top dose activity change, negative = inhibition, actives largely listed as inhibitors; note: nearly all actives have a fitted effect of over 70% in size
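Compound inhibition of the preformed complex between 50 nM HP1-beta and 50 nM biotinylated H3K9me3 peptide was read by AlphaScreen. Buffer was PBS pH 7.4 with 0.01% Tween-20. Incubations ran 30 min at room temperature, with 10 ug/mL donor/acceptor beads.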
JMJD2A Tudor inh = inhibitors of human JMJD2A Tudor domain. Potency, µM (series often up to 114 µM), for the others: at the highest dose activity change, negative = inhibition, most hits filed as inhibitors. AlphaScreen JMJD2A-Tudor / H3K4me3 peptide binding. 4.4% of 390,000 active; note: % is set by controls: 0 for no effect and ±100 for the full control effect; nearly all actives have a fitted effect of over 50% in size
G9a inh = blocks human histone lysine methyltransferase G9a; AID 504332; 8.8% of 350,000 active; Potency, µM (top dose mostly 102 µM), inactives show top-dose activity, negative = inhibition, most hits filed as inhibitors; G9a H3K9 monomethylation, AlphaScreen, 2 h; note: % is set by controls: 0 for no effect and ±100 for the full control effect; nearly all actives have a fitted effect of over 75% in size
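Signal arises when biotinylated H3K9 peptide, once monomethylated, bridges streptavidin donor and antibody-captured acceptor beads. Enzyme at 20 nM was preincubated 15 min with test compounds; peptide 500 nM and SAM 20 uM then reacted for 2 h.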
L3MBTL1 inh = blocks human L3MBTL1 | Q9Y468 | AlphaScreen L3MBTL1–H3K9me1 peptide binding | Potency, µM (top dose mostly 57.1 µM), inactives show at the highest dose activity, negative = inhibition, hits mostly inhibitors | 0.66% of 230,000 active | AID 485360; note: % is set by controls: 0 for no effect and ±100 for the full control effect; nearly all actives have a fitted effect of over 60% in size
Target sequence (Q9Y468 whole entry, looked up): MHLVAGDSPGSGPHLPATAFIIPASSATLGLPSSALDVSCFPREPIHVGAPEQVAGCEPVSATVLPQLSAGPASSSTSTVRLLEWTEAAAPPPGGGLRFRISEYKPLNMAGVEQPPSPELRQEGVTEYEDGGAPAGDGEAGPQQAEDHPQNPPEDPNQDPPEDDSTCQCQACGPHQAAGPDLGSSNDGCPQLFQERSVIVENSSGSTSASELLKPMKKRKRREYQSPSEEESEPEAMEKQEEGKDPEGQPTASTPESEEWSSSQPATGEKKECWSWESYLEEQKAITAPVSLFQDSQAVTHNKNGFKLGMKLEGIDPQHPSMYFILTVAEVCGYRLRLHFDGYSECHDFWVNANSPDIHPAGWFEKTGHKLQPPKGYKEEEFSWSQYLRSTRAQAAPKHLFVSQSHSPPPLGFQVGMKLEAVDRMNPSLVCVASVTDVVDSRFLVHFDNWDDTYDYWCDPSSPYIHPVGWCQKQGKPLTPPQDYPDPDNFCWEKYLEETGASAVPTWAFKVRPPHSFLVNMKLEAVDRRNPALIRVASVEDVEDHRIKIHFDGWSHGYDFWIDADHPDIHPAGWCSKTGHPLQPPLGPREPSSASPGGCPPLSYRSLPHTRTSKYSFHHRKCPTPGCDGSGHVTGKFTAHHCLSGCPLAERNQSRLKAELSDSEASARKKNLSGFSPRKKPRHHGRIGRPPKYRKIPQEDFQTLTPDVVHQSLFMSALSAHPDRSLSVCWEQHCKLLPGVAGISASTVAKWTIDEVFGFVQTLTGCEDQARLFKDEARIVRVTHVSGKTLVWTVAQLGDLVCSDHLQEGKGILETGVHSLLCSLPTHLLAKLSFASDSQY
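Displacement of a biotinylated histone H3(1-15) peptide monomethylated at Lys9 (75 nM) from L3MBTL1 (50 nM) was measured by AlphaScreen after a 30 min room-temperature compound incubation; cefsulodin titration served as intraplate control.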
The depositor's hits bear a star; [ ] = dose if it differs, or a comment. This is a sample that favours compounds with a hit; in the whole collection about 11% have one here. Calls come from the whole dose curve; as a rule, active = well fitted inhibition curve with a large enough effect; inconclusive = small, poorly fitted or top-dose-only effect; inactive = no such curve, though single readings can be large or run the other way. Potency is the fitted concentration of half-maximal effect.

For COc1ccc(S(=O)(=O)N2CCC(N3CCN(c4ccccc4OC)CC3)CC2)cc1 the results were BAZ2B block 39.8µM*, HP1b binding inh 39.8µM*, JMJD2A Tudor inh 1.78µM*, G9a inh 3.16µM* and L3MBTL1 inh -2.9%.
N#Cc1c(N(CCO)CCO)nc(N)c2c(N)nc3c(c12)CC(=O)N3Cc1cccs1 was read as BAZ2B block inconclusive, HP1b binding inh -15.5%, JMJD2A Tudor inh inconclusive, G9a inh 44.7µM* and L3MBTL1 inh -23.6%.
Screening Cc1cc([N+](=O)[O-])cnc1Sc1nccn1C returned BAZ2B block 50.1µM*, HP1b binding inh 34.5%, JMJD2A Tudor inh -9.2%, G9a inh 17.6%[59 µM] and L3MBTL1 inh 7.2%.
`Cc1nc(NC(=O)c2csc3ccccc23)sc1C` gave BAZ2B block -33.4%, HP1b binding inh 16.6%, JMJD2A Tudor inh -1.9%, G9a inh 44.7µM* and L3MBTL1 inh -2.2%.
Screening COc1cccc2c1OC(=O)CC2c1ccc(C)cc1 (configuration not stated) returned G9a inh 5.9%.
Screening C/C(=N/NC(N)=S)c1ccc(Br)s1 returned BAZ2B block -17.0%, HP1b binding inh 11.7%, JMJD2A Tudor inh -35.0%, G9a inh 15.8µM* and L3MBTL1 inh -6.9%.
CCOc1ccc(NC(=O)Cn2c(=O)n(-c3ccccc3)c(=O)c3c4c(sc32)CCCC4)cc1 was read as BAZ2B block 4.9%, HP1b binding inh 10.6%, JMJD2A Tudor inh 9.9% and G9a inh 8.7%[59 µM].
`CCN(CC)S(=O)(=O)c1cccc(-c2n[nH]c(=S)n2C(C)COC)c1` (configuration not stated) gave BAZ2B block 12.6%, HP1b binding inh 11.0%, JMJD2A Tudor inh 3.55µM* and G9a inh 10µM*.
Screening COc1ccc(NC2CCCN(C(=O)CSc3ccccc3)C2)cc1 (configuration not stated) returned BAZ2B block inconclusive, HP1b binding inh -14.2%, JMJD2A Tudor inh inconclusive and G9a inh 35.5µM*.
CCCCCOC(=O)C1[C@H]2C(=O)N(Cc3cccs3)C[C@]23C=C[C@H]1O3 (some centres not stated) was read as BAZ2B block -2.3%, HP1b binding inh 25.5%, JMJD2A Tudor inh -17.9%, G9a inh 9.9%[59 µM] and L3MBTL1 inh 10.2%.
Screening CCc1ccc(NC(=O)CCn2cccc2)cc1 returned BAZ2B block inconclusive, HP1b binding inh -16.8%, JMJD2A Tudor inh -29.8%[57.1 µM] and G9a inh 50.1µM*.
For COc1cc(OC)cc(C(=O)N2CCN(C(=O)c3cccc(F)c3)CC2)c1 the results were BAZ2B block -7.6%, HP1b binding inh 28.9%, JMJD2A Tudor inh -5.4% and G9a inh 9.0%[59 µM].
COc1ccc(CNC(=O)Cc2cccs2)cc1 was read as BAZ2B block -6.7%, HP1b binding inh 25.4% and JMJD2A Tudor inh -2.4%.
COc1ccc(Nc2cc(C)c3cc(NC(=O)COc4cccc(C)c4)ccc3n2)cc1 was read as BAZ2B block inconclusive, HP1b binding inh -4.6%, JMJD2A Tudor inh inconclusive and G9a inh inconclusive.
For c1ccc2c(c1)nc(N1CCOCC1)c1nncn12 the results were BAZ2B block 9.4%, HP1b binding inh 26.5%, JMJD2A Tudor inh 2.9% and G9a inh -9.8%.
For CC(C)N1C(=O)/C(=C/c2nc3ccccc3c(=O)n2-c2ccccc2)c2ccccc21 the results were BAZ2B block 35.5µM*, HP1b binding inh 25.1µM*, JMJD2A Tudor inh 20µM*, G9a inh 10µM* and L3MBTL1 inh inconclusive.
NNc1nc(Nc2ccc([N+](=O)[O-])cc2)nc(N2CCCCCC2)n1 was read as BAZ2B block 28.2µM*, HP1b binding inh 108.8%, JMJD2A Tudor inh 56.2µM* and L3MBTL1 inh -18.6%.
For Clc1ccc2c(N/N=C/c3ccccc3Br)ccnc2c1 the results were BAZ2B block -4.8%, HP1b binding inh 3.6%, JMJD2A Tudor inh inconclusive, G9a inh 26.8%[59 µM] and L3MBTL1 inh 2.2%.
Screening Cn1cccc1/C=N\NC(=O)C1COc2ccc(C(C)(C)C)cc2O1 (configuration not stated) returned BAZ2B block 35.5µM*, HP1b binding inh 6.6% and JMJD2A Tudor inh -10.5%.
`Cc1ccnc(NS(=O)(=O)c2ccc(NC(=O)C(C)(C)Oc3ccc(Cl)cc3)cc2)n1` gave BAZ2B block -4.2%, HP1b binding inh 27.7%, JMJD2A Tudor inh -13.4% and G9a inh inconclusive.
`CCc1n(CC(O)COC2CCCCC2)c2ccccc2[n+]1C` (configuration not stated) gave BAZ2B block inconclusive, HP1b binding inh 22.6%, JMJD2A Tudor inh -4.8% and L3MBTL1 inh 7.3%.
For CCOc1ccc(Sc2cc(C(=O)NC(C)c3ccccc3)c3ccccc3n2)cc1 (configuration not stated) the results were BAZ2B block -1.5%, HP1b binding inh 7.8%, JMJD2A Tudor inh -19.6% and G9a inh -3.5%[59 µM].
Screening O=C(O)c1c(C(=O)N2N=C3/C(=C/c4ccccc4)CCCC3C2c2ccccc2)cccc1[N+](=O)[O-] (configuration not stated) returned BAZ2B block inconclusive, HP1b binding inh 16.3%, JMJD2A Tudor inh -21.4%, G9a inh 50.1µM* and L3MBTL1 inh -3.4%.
Screening Cc1[nH]c2ccccc2c1CCN(Cc1cccnc1)C(=S)NC(C)(C)C returned BAZ2B block inconclusive, HP1b binding inh 22.9%, JMJD2A Tudor inh inconclusive and G9a inh inconclusive.
`CCCS(=O)(=O)c1c(S(=O)(=O)CCC)c2cnccn2c1C(=O)c1ccc(OC)cc1` gave BAZ2B block -16.6%, HP1b binding inh 59.5%, JMJD2A Tudor inh -12.4%, G9a inh 50.1µM* and L3MBTL1 inh 1.6%.
Screening Cc1c(CCC(=O)NCCc2ccccc2F)c(=O)oc2cc(O)ccc12 returned BAZ2B block -4.7%, HP1b binding inh 12.7%, JMJD2A Tudor inh -14.6% and G9a inh -4.6%[59 µM].
Oc1cccc(/C=N/N=C/c2cccc(O)c2O)c1O was read as BAZ2B block -30.9%, HP1b binding inh 13.8%, JMJD2A Tudor inh -24.5%, G9a inh 31.6µM* and L3MBTL1 inh -2.3%.
For Oc1ccccc1Nc1ccccn1 the results were BAZ2B block -25.3%, HP1b binding inh 23.4%, JMJD2A Tudor inh -7.1% and G9a inh inconclusive.
For COc1cccc(N2CCN(C(=O)c3cccn3-c3nnc(N4CCCCC4)s3)CC2)c1 the results were BAZ2B block -26.0%, HP1b binding inh 1.1%, JMJD2A Tudor inh -28.6% and G9a inh -3.9%[59 µM].
For CC1CCCN(C(=O)c2ccc(-c3ccccc3Cl)o2)C1 (configuration not stated) the results were BAZ2B block inconclusive, HP1b binding inh -4.9%, JMJD2A Tudor inh 45.7%, G9a inh 44.7µM* and L3MBTL1 inh 11.3%.
